Source: PubChem BioAssay AID2289 (National Center for Advancing Translational Sciences (NCATS), 2010)
The whole screen tested about 340,000 compounds, of which about 3,300 (0.97%) were called active. Roughly 9% stayed inconclusive and do not appear here. Calls come from the whole dose curve; as a rule, active = well fitted inhibition curve with a large enough effect; inconclusive = small, poorly fitted or top-dose-only effect, or effect the other way; inactive = flat fitted curve, though single readings scatter. This is one part of the list.

Experiment: qHTS Assay for Modulators of miRNAs and/or Inhibitors of miR-21; note: nearly all actives have a fitted effect of over 55% in size
Details: HeLa miR-21-FLuc reporter, luciferase luminescence, 48 h; actives lower the signal
Method in brief: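 Using DMEM plus 10% FBS, HeLa miR-21-FLuc cells are incubated with test compounds (final up to about 40uM) for 48 hours; firefly luciferase signal is then imaged following reagent-mediated lysis.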
Potency is the fitted concentration of half-maximal effect.

Potency, active:
CCOc1ccc(-c2nc(-c3ccccc3C)no2)cc1 0.826 µM
O=C(/C=C/c1c(F)cccc1Cl)Nc1nc2ccccc2[nH]1 5.21 µM
NC(=O)c1ccccc1NC(=O)/C=C/c1c(Cl)cccc1Cl 2.93 µM
O=C(/C=C/c1c(F)cccc1Cl)Nc1ncccn1 3.29 µM
S=C(Nc1ccc2[nH]ccc2c1)NC1CCCCC1 4.14 µM
Cc1cccn2cc(-c3c[nH]c4ccccc34)nc12 13.1 µM
O=C(c1cc(COc2ccc(F)cc2F)on1)N1CCSCC1 5.85 µM
O=C(c1cc(COc2ccc(F)cc2F)on1)N1CCOCC1 14.7 µM
O=C(c1cc(COc2ccc(F)cc2Cl)on1)N1CCCCCC1 4.14 µM
O=C(c1cc(COc2ccc(F)cc2Cl)on1)N1CCSCC1 6.56 µM
O=C(c1cc(COc2c(F)cccc2F)on1)N1CCCCCC1 7.36 µM
O=c1c(Cl)c(N2CCN(c3ccc(F)cc3)CC2)cnn1-c1nc2ccccc2s1 3.29 µM
Cc1ccc(C)c(N2CCN(c3cnn(-c4nc5ccccc5s4)c(=O)c3Cl)CC2)c1 0.927 µM
O=C(/C=C/c1ccccc1)NC1CC2CCC1C2 (stereo not drawn) 7.36 µM
Cc1cc(-c2ccc(N3CCOCC3)cc2)nc2ccccc12 3.29 µM
NC(=O)CC1C(=O)N(c2ccccc2)C(=S)N1NC(=O)c1ccc(Br)cc1 (stereo not drawn) 7.36 µM
COc1cccc(C(=O)NN2C(=S)N(c3ccccc3)C(=O)C2CC(N)=O)c1 (stereo not drawn) 6.56 µM
COc1ccccc1-c1nnc(-c2ccc(N3CCOCC3)cc2)o1 7.36 µM
CCOc1ccc(-c2nnc(-c3cccs3)o2)cc1OCC 6.56 µM
COc1ccc(-c2nnc(-c3ccccc3)o2)cc1OC 3.69 µM
COc1ccc(-c2nnc(-c3ccc(Br)o3)o2)cc1OC 14.7 µM
COc1ccc(-c2noc(-c3cccs3)n2)cc1OC 0.826 µM
COc1ccc(CCN(C)C(=O)CCc2nnc(-c3ccccc3)o2)cc1OC 4.65 µM
c1csc(-c2nc(-c3ccc(-c4ccon4)s3)no2)c1 0.329 µM
CN(C)c1ccc(-c2nnc(-c3cccs3)o2)cc1 0.117 µM
CCOc1ccc(-c2nnc(-c3ccco3)o2)cc1OCC 16.5 µM
COc1ccc(-c2nnc(-c3cccs3)o2)cc1OC 2 µM
O=C1c2ccccc2C(=O)c2c1cccc2N1CCOCC1 11.7 µM
O=C(COc1ccccc1Cl)Nc1ccccc1C(=O)N1CCCCC1 6.56 µM
COc1ccc2oc(C(=O)NC(C)(C)C)c(C)c2c1 3.69 µM
S=C(NNC(=S)Nc1ccccc1)Nc1ccccc1 6.56 µM
COC(=O)c1ccc(Cn2nnc3sc4c(c3c2=O)CCCC4)cc1 6.56 µM
Cc1ccc2cc(CCNC(=O)c3ccco3)c(=O)[nH]c2c1 5.85 µM
CCSc1nnc2ccc(-c3ccc(OC)c(OC)c3)nn12 14.7 µM
COc1ccc2c(CC(=O)N3CCc4ccccc43)coc2c1 2.93 µM
CCc1ccc(-n2nnc(-c3nc(-c4ccccc4)no3)c2C)cc1 1.17 µM
O=C(Nc1nc2ccc(F)cc2s1)c1ccccn1 0.104 µM
CC(=O)c1cnc(Nc2cccc(C)c2)s1 2.93 µM
COc1ccccc1/C=C/C(=O)N1CCC(c2ccccc2)C1 (stereo not drawn) 2.93 µM
O=c1cc(-c2ccccc2Cl)oc2cc(O)cc(O)c12 10.4 µM
Clc1ccc(-n2ncc3c(N4CCCC4)ncnc32)cc1 0.0656 µM
Cc1ccccc1-c1nc(Cc2ccccc2)no1 14.7 µM
Cn1c(-c2cc3ccc(OC(=O)C(C)(C)C)cc3oc2=O)nc2ccccc21 3.69 µM
Clc1ccccc1SCc1nc2ccccc2[nH]1 7.36 µM
CC1(C)CC(=O)c2cnc(N3CCc4ccccc43)nc2C1 1.85 µM
O=C(O)c1ccc(N/N=C/c2cccc(C(F)(F)F)c2)cc1 1.85 µM
Nc1nc(N2CCN(c3ccccn3)CC2)nc2ccccc12 6.56 µM
CCOc1cccc2c1OC1(CCCCC1)N1N=C(c3cccnc3)CC21 (stereo not drawn) 16.5 µM
CCOC(=O)N/N=C/c1c(C)nn(-c2ccccc2Cl)c1Cl 7.36 µM
O=C(Nc1ccc(-c2nc3ccccc3s2)c(OC(=O)c2ccccc2)c1)c1ccccc1 0.329 µM
Cc1ccccc1-c1nnc(SCC(=O)N(C)C2CCCCC2)o1 14.7 µM
CNc1oc(/C=C/c2cccc(OC)c2)nc1C#N 2.93 µM
O=C(Nc1ccc(CN2CCCCC2)cc1)Nc1ccccc1Cl 16.5 µM
C=COC(=O)CSc1nc(-c2cccs2)ccc1C#N 0.927 µM
Cc1ccc2cc(CCNC(=O)c3cccs3)c(=O)[nH]c2c1 4.14 µM
Cc1ccc2oc(C(=O)N3CCCCCC3)c(C)c2c1 6.56 µM
Cc1cccc(NC(=O)c2ccc3c(c2)OCCO3)c1C 4.65 µM
COc1cc(CCC(C)=O)ccc1OC(=O)c1c(F)cccc1Cl 2.93 µM
O=C(COc1ccccc1F)Nc1ccc(-c2nc3ccccc3s2)cc1 1.47 µM
COc1cc2ccccc2cc1C(=O)Nc1ccc(N2CCN(C)CC2)cc1 7.36 µM
O=C(CSc1nnc2ccc3ccccc3n12)c1ccc(F)cc1 9.27 µM
Cc1ccc(-n2nc3cc(C)c(NC(=S)NC(=O)/C=C/c4ccco4)cc3n2)cc1 3.69 µM
CSc1nc(N)nc(SCC(=O)OC(C)C)c1C#N 13.1 µM
Cc1ccc(S(=O)(=O)Oc2cccc(/C=N/Nc3ccc(C(=O)O)cc3)c2)cc1 13.1 µM
Cc1ccc2nc(-c3ccc(NC(=O)COc4ccccc4C(C)(C)C)cc3)sc2c1 6.56 µM
O=C(c1cc(COc2ccc(F)cc2F)on1)N1C[C@H]2CC[C@H]1C2 13.1 µM
CC(C)C(=O)OCC(=O)Nc1ccc(N=Nc2ccccc2)cc1 1.85 µM
C/C(=N\Nc1ccc(Cl)c(C(=O)O)c1)c1ccc[nH]1 14.7 µM
Cn1c(C(=O)NC2CCCCC2)cc2sccc21 6.56 µM
Cc1ccc(/C(N)=N/OC(=O)COc2ccccc2Cl)cc1 10.4 µM
CSc1ccc(/C=N/Nc2cccc(C(=O)O)c2)cc1 0.147 µM
CN(N=Nc1ccc([N+](=O)[O-])cc1)c1ccccc1 4.14 µM
COC(=O)c1ccc(COc2ccc(C(C)(C)C)cc2)o1 10.4 µM
Cn1ccc(NC(=O)Nc2ccc(Cl)cc2Cl)n1 3.69 µM
O=C(Nc1ccccc1)c1cc(-c2ccccc2Cl)no1 7.36 µM
CCN1CCN(c2ncnc3c2cnn3-c2ccc(C)c(C)c2)CC1 1.65 µM
Clc1ccccc1-c1nnc(-c2ccc3c(c2)OCO3)o1 0.585 µM
Cc1ccc(SCC(=O)N2CCc3ccccc32)cc1 14.7 µM
O=c1c2ccccc2nnn1COc1cccc(Cl)c1 13.1 µM
O=C(c1ccc(F)cc1)N1CCC(n2nnc3ccccc32)CC1 5.85 µM
COc1ccc(C2=NN(S(C)(=O)=O)C(c3cccs3)C2)cc1 (stereo not drawn) 2.61 µM
Cc1ccc(-c2nc3cnccn3c2Nc2ccccc2)o1 16.5 µM
Cc1ccsc1C(=O)NNC(=O)C1CCCCC1C(=O)O (stereo not drawn) 1.85 µM
Cc1ccc2c(CNCc3ccco3)cc(=O)oc2c1 9.27 µM
CC(=O)c1sc(NCc2ccc(C)cc2)nc1C 5.21 µM
CC(=O)c1sc(N/N=C\c2ccc(Br)cc2)nc1C 5.21 µM
CCC(=O)Nc1ccc2oc(-c3cccnc3)nc2c1 8.26 µM
NC(=O)c1sc2nc(-c3cccnc3)ccc2c1N 18.5 µM
CC(=O)c1sc(NC(=O)c2ccc(C(C)(C)C)cc2)nc1C 0.826 µM
O=C(COc1ccc(F)cc1Br)NCc1ccccn1 14.7 µM
Cc1cc(C)n2nc(-c3cccc(Br)c3)cc2n1 3.29 µM
Cc1cccc2nc(=S)n(C(=O)c3ccco3)n12 0.521 µM
Clc1ccc(OCCSc2ncccn2)c(Br)c1 1.31 µM
COc1ccc2c(c1)CC/C(=C/c1ccco1)C2=O 1.85 µM
Cc1cc(C(=O)N/N=C/c2c(C)nn(-c3ccccc3)c2C)c(C)o1 8.26 µM
CC(NC(=O)c1cc(COc2ccccc2)on1)c1nccs1 (stereo not drawn) 2.07 µM
Cc1nnc(SCc2cccc3ccccc23)s1 14.7 µM
Cc1cccc(NC(=O)CCCc2ccccc2)c1 7.36 µM
CCCn1ncc2c(Nc3ccc(C)c(C)c3)ncnc21 4.65 µM
CCc1nc(NC(C)(C)C)c2cnn(-c3ccccc3)c2n1 7.36 µM
O=C(CC1CCCCC1)Nc1nc2ccccc2s1 1.85 µM
O=C(Nc1ccc2c(c1)ncn2-c1ccccc1)c1ccco1 2.33 µM
O=C(Nc1ccc(F)cc1F)c1ccc2ncsc2c1 13.1 µM
c1ccc(Nc2nnc(-c3cccnc3)s2)cc1 0.261 µM
COc1cc2c(cc1OC)CN(c1ncccc1[N+](=O)[O-])CC2 18.5 µM
Cc1nc(-c2noc(-c3ccccc3Cl)n2)c(C(F)(F)F)o1 11.7 µM
O=C(Nc1cc(F)c(Br)cc1F)c1ccc(Cl)cc1 3.29 µM
Cc1cc(C)cc(NC(=O)c2oc3ccc4c(c3c2C)C(=O)CC(C)(C)O4)c1 0.826 µM
